Screening results as filed in PubChem.
MCL1-BIM inh = inhibitors of MCL1 binding to BIM-BH3, primary screen, biochemical, fluorescence polarization. Induced myeloid leukemia cell differentiation protein Mcl-1 (Homo sapiens), Q07820. GST-MCL1 / FITC-Bim-BH3 fluorescence polarization. inhibition, % at 10.9 µM. 320,000 tested, 0.68% active. AID 2057, 2009;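 active means inhibition above the mean inhibition of all tested compounds plus 3 SD, set per campaign, cut at about 40% in these data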;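 further: higher means more loss of mP so more displacement of Bim peptide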
Mcl1 Noxa PPI = Mcl-1/Noxa binding inhibitors, primary screen, biochemical, TR-FRET, 1536-well; inhibition, % at 21.7 µM; 220,000 tested, 1.5% active; Induced myeloid leukemia cell differentiation protein Mcl-1 (Homo sapiens), Q07820; TR-FRET Mcl-1/Noxa peptide binding, 2 h;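 active means compounds that cut the protein-peptide binding signal by more than 50% relative to plate controls in a single-dose test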;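 further: His-tagged Mcl-1 with rhodamine Noxa BH3 peptide and terbium anti-His antibody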
GLD-1 RNA inh = GLD-1/TGE RNA complex disruptors, primary screen, biochemical, fluorescence polarization; 320,000 tested, 0.44% active; AID 2280, 2010; inhibition, % at 5.96 µM; purified GLD-1 + fluorescein TGE RNA; Female germline-specific tumor suppressor gld-1 (Caenorhabditis elegans), Q17339;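 active means percent inhibition above a per-plate cutoff, the plate mean of test compounds plus 3 SD, cut at about 30% in these data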
Target sequence (Q17339 whole entry, looked up): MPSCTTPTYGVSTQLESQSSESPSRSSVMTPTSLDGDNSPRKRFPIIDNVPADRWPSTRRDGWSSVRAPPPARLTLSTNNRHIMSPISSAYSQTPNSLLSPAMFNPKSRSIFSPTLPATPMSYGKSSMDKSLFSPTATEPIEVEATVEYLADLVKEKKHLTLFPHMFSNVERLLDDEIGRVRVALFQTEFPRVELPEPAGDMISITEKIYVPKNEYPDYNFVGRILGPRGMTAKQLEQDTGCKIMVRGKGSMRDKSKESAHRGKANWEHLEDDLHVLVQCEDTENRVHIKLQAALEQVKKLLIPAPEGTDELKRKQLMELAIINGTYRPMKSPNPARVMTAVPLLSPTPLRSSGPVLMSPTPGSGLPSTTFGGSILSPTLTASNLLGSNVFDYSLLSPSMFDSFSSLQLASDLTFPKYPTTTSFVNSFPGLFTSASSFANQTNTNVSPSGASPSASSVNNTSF
Bim-Mcl-1 = inhibitors of Bim peptide binding to Mcl-1, primary screen, biochemical, bead-based flow cytometry, multiplex. Bim peptide-Mcl-1 binding. inhibition, % at 10 µM. 190,000 tested, 0.1% active; in the data active means inhibition above about 40%
Mcl1 Bid PPI = Mcl-1/Bid binding inhibitors, primary screen, biochemical, TR-FRET, 1536-well; Induced myeloid leukemia cell differentiation protein Mcl-1 (Homo sapiens), Q07820; TR-FRET Mcl-1/Bid-Dy647 peptide binding; inhibition, % at 21.7 µM; 220,000 tested, 0.97% active;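 active means compounds that cut the binding signal by more than half at the single screening dose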;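 further: His-tagged Mcl-1 with europium anti-His antibody binding Bid BH3 peptide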
Bcl-xL primary = inhibitors of human Bcl-xL, primary screen, biochemical, fluorescence polarization, HTS; GST-Bcl-xL / FITC-Bim BH3 peptide fluorescence polarization; inhibition, % at 10.9 µM; AID 2129, 2009; 320,000 tested, 0.7% active;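 active means inhibition above the mean of all tested compounds plus 3 SD, cutoff set per campaign, cut at about 30% in these data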;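 further: inhibitors lower millipolarization by displacing the labeled peptide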
Target sequence (Q07817 whole entry, looked up): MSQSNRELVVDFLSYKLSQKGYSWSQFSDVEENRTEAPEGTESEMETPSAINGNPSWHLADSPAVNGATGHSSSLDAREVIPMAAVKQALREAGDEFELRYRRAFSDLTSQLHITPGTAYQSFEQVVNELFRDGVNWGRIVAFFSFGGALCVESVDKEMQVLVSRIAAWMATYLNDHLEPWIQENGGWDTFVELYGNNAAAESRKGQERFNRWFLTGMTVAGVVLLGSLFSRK
BCLXL inh confirm = Bcl-xL inhibitors blocking Bim BH3 binding, confirmation, counter-screen for MCL1 inhibitor project, biochemical, fluorescence polarization. shares compounds with MCL1-BIM inh. GST-Bcl-xL / FITC-Bim BH3 peptide FP binding. inhibition, % at 10.9 µM. 1,700 tested, 54% active. AID 2166, 2009;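 active means inhibition above a cutoff equal to the mean inhibition of all tested compounds plus 3 SD, cut at about 30% in these data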
MCL1 BIM confirm = inhibitors of MCL1 binding to BIM-BH3, confirmation, biochemical, fluorescence polarization, triplicate; shares compounds with MCL1-BIM inh; GST-MCL1 / FITC-Bim-BH3 fluorescence polarization; inhibition, % at 10.9 µM; 1,700 tested, 61% active;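 active means inhibition above the average of all tested compounds plus 3 SD, cut at about 40% in these data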
Each line names hits and unclear results; the compound was inactive in the other large screens (follow-up assays come after a bar, where shown). Rows were chosen to be rich in hits. Some 2.3% of all compounds tested hit in one or more screens of this group.

COc1ccc(OC)c2c1C(=O)c1ccccc1C2=O	MCL1-BIM inh active, GLD-1 RNA inh active, Bcl-xL primary active | BCLXL inh confirm active | MCL1 BIM confirm active
CC[C@@]1(O)C(=O)OCc2c1cc1n(c2=O)Cc2cc3c(CN(C)C)c(O)ccc3nc2-1	MCL1-BIM inh active, GLD-1 RNA inh active, Bcl-xL primary active (no result: Mcl1 Noxa PPI, Bim-Mcl-1, Mcl1 Bid PPI) | BCLXL inh confirm active | MCL1 BIM confirm active
COc1ccc(N2CCN(S(=O)(=O)Cc3ccccc3)CC2)cc1	none
O=C(c1ccccc1)N1CCC(c2nc(-c3ccc(S(=O)(=O)N4CCOCC4)cc3)no2)CC1	none
CC1(c2cccc(Br)c2)NC(=O)N(CC(=O)N2CCN(C(=O)c3ccco3)CC2)C1=O (stereo unspecified)	none (no result: Mcl1 Noxa PPI, Bim-Mcl-1, Mcl1 Bid PPI)
COc1cccc(Nc2nc(-c3sc(NC(=O)c4ccccc4)nc3C)cs2)c1	none
O=C(/C=C/c1ccc(O)cc1)c1ccccc1	none (no result: Bim-Mcl-1)
COCCCNC(=O)CCn1nc(-c2ccc(Cl)cc2)ccc1=O	none (no result: Mcl1 Noxa PPI, Bim-Mcl-1, Mcl1 Bid PPI)
Cc1nnc(NC(=O)c2cc(-c3ccco3)nc3ccccc23)s1	MCL1-BIM inh 65.5 (no result: Mcl1 Noxa PPI, Bim-Mcl-1, Mcl1 Bid PPI) | BCLXL inh confirm inactive | MCL1 BIM confirm inactive
O=c1cc(-c2ccc(O)cc2)oc2c1ccc1ccccc12	none (no result: Mcl1 Noxa PPI, Bim-Mcl-1, Mcl1 Bid PPI)
Oc1ccc(-c2cn3c(n2)SCC3)cc1O	MCL1-BIM inh 60, Mcl1 Noxa PPI 95 | BCLXL inh confirm 30 | MCL1 BIM confirm 55
O=C(NCC1CCCCC1)C1(CC2CC(c3ccc(Cl)cc3)=NO2)CCNCC1 (stereo unspecified)	none (no result: Mcl1 Noxa PPI, Bim-Mcl-1, Mcl1 Bid PPI)
CC1(C)OC(=O)C(=Cc2ccc(-c3ccc(Cl)c(C(=O)O)c3)o2)C(=O)O1	none
COc1ccc(Br)cc1-c1noc(-c2ccncc2)n1	MCL1-BIM inh 66.1 | BCLXL inh confirm inactive | MCL1 BIM confirm inactive
O=C1/C(=C/c2ccncc2)SC(=S)N1Cc1ccccc1	none (no result: Bim-Mcl-1)
CCCn1c(/C=C/c2cc[n+](C)cc2)nc2ccccc21	MCL1-BIM inh 72, Bcl-xL primary 67 (no result: Mcl1 Noxa PPI, Bim-Mcl-1, Mcl1 Bid PPI) | BCLXL inh confirm 53 | MCL1 BIM confirm 56
Cc1ccc2[nH]c(=O)c3cc(C(=O)N(C)c4ccc(C)c(C)c4)sc3c2c1	none (no result: Bim-Mcl-1)
O=c1cc(-c2ccc(O)cc2)oc2c(O)c(O)c(O)c(O)c12	MCL1-BIM inh 47 (no result: Bim-Mcl-1) | BCLXL inh confirm inactive | MCL1 BIM confirm 54
O=C(CSc1nnc(SCc2ccccc2)s1)N/N=C/C=C\c1ccco1	MCL1-BIM inh 43, Mcl1 Noxa PPI 54 | BCLXL inh confirm 31 | MCL1 BIM confirm 59
Cc1csc(NC(=O)c2cc(-c3ccco3)nc3ccccc23)n1	MCL1-BIM inh 39.9, Mcl1 Noxa PPI 98.7 | BCLXL inh confirm inactive | MCL1 BIM confirm 60.3
CN1CC=C2C(C#N)=C(N)C(C#N)(C#N)C(CCc3ccccc3)C2C1 (stereo unspecified)	MCL1-BIM inh 82.0, GLD-1 RNA inh 48.6, Bcl-xL primary 89.4 | BCLXL inh confirm 43.1 | MCL1 BIM confirm 65.4
O=c1c2c(nc3cc(-c4cccc(F)c4)[nH]n13)CCC2	none
COc1ccccc1OCC(=O)N/N=C/C=C/c1ccc([N+](=O)[O-])o1	MCL1-BIM inh 41 | BCLXL inh confirm inactive | MCL1 BIM confirm inactive
CCCOC(=O)c1ccc(NC(=O)c2c(Cl)ccc(Cl)c2OC)cc1	none
CCn1c(/C=C/c2ccccc2)nc2ccccc21	none
C/C(=N\NC(=O)c1cc(O)cc(O)c1)c1ccc(NC(=O)Cc2ccccc2)cc1	MCL1-BIM inh 78, Bcl-xL primary 32 (no result: Mcl1 Noxa PPI, Bim-Mcl-1, Mcl1 Bid PPI) | BCLXL inh confirm 46 | MCL1 BIM confirm 93
O=C(COc1cccc2ccccc12)N/N=C/c1ccccc1OCc1ccc(C(=O)O)cc1	MCL1-BIM inh 49 | BCLXL inh confirm inactive | MCL1 BIM confirm inactive
CC1CN(CC(O)COCc2ccc3c(c2)OCO3)CC(C)O1 (stereo unspecified)	none
COC(=O)CCC(=O)OC1(C)C(=O)C=C2C=C(C3CC3)N(c3ccc(CO)cc3)C=C2C1=O (stereo unspecified)	MCL1-BIM inh 94, GLD-1 RNA inh 45, Bcl-xL primary 64 (no result: Mcl1 Noxa PPI, Bim-Mcl-1, Mcl1 Bid PPI) | BCLXL inh confirm 46 | MCL1 BIM confirm 64
O=C(N/N=C/c1ccccn1)c1ccc(NC(=O)c2cccc([N+](=O)[O-])c2)cc1	none
CCN1CC=C2C(C#N)=C(N)C(C#N)(C#N)[C@H](c3cccc(OC)c3OC)[C@H]2C1	MCL1-BIM inh 151, GLD-1 RNA inh 114, Bcl-xL primary 136 (no result: Mcl1 Noxa PPI, Mcl1 Bid PPI) | BCLXL inh confirm 52 | MCL1 BIM confirm 65
Cc1oc2ccc(O)cc2c1C(=O)c1ccccc1	none (no result: Mcl1 Noxa PPI, Bim-Mcl-1, Mcl1 Bid PPI)
Cc1ccc(N=Nc2c(O)n(CN3CCOCC3)c3ccccc23)cc1	MCL1-BIM inh 78, GLD-1 RNA inh 89, Bcl-xL primary 96 | BCLXL inh confirm inactive | MCL1 BIM confirm inactive
COc1cccc(-n2c(C)c3c(OC)cccc(=O)c3c2C)c1	MCL1-BIM inh 41 | BCLXL inh confirm inactive | MCL1 BIM confirm inactive
O=C(CCc1nnc(-c2ccc3c(c2)OCO3)o1)N(Cc1ccncc1)CC1CCCO1 (stereo unspecified)	none
CC(=O)OCCCNc1cc(SCc2ccco2)c2nonc2c1[N+](=O)[O-]	MCL1-BIM inh 45 | BCLXL inh confirm inactive | MCL1 BIM confirm 46
CC1(O)C(=O)C=C2C=C(c3ccsc3)OC=C2C1=O (stereo unspecified)	MCL1-BIM inh 52 (no result: Mcl1 Noxa PPI, Bim-Mcl-1, Mcl1 Bid PPI) | BCLXL inh confirm 33 | MCL1 BIM confirm 73
